Source: PubChem BioAssay AID1159580 (chemical genetic matrix, 2015)
About 2,000 (36%) of roughly 5,500 compounds were called active. Not shown: some 18% with an inconclusive outcome. No stated cut-off is given here; in the data, active means normalized growth mostly below about 0.91 (no sharp cut-off); inconclusive means no clear call, values can overlap the other calls; inactive means mostly above about 0.92. Some of the results follow.

Assay: chemical genetic growth profiling, strain panel (AID 1159580);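 further: tested at 20 µM; growth read once vehicle control cultures reached saturation at 30 °C; 1 = growth at the plate median or of vehicle wells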
Details: S. cerevisiae deletion strains, growth OD

Measured: normalized growth

CCCCCCCCCCCCCCCCC(C(=O)O)C(O)(CC(=O)O)C(=O)O (stereo not drawn)
active: locus YHR030C, strain SLT2, stronger effect = lower value 0.501 | locus YHR079C, strain IRE1, stronger effect = lower value 0.804 | locus YJL095W, strain BCK1, stronger effect = lower value 0.581 | locus YJR066W, strain TOR1, stronger effect = lower value 0.566 | locus YLR113W, strain HOG1, stronger effect = lower value 0.48 | locus YNL183C, strain NPR1, stronger effect = lower value 0.648 | locus YOR231W, strain MKK1, stronger effect = lower value 0.836
inactive: locus YPL256C, strain CLN2, stronger effect = lower value 0.863
